# Measured values taken from the supplement of paper PMC12282887.
# ± gives the standard deviation of the averaged measurements.
# How the values were obtained:
# Experiment in all cases: promoter activity interaction Z-score (Lux/OD deviation from empty-vector control); higher = stronger promoter induction by the compound
# [1] = system: E. coli BW25113 acrABp lux reporter
# In short: (§1)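 Reporter strains of E. coli BW25113 grew at 37°C in 40 µl LB Lennox in 384-well plates. Readings of OD600 and luminescence were taken every 30 min over 12 h, integrated over 0–8 h (wild type) or 1–9 h (deletion strains), and wells below 10% of the median growth value were excluded. Scores are Z-transformed residuals of growth-normalised luminescence from a fit against a control.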
# [2] = system: E. coli BW25113 micFp lux reporter
# In short: as §1
# [3] = system: E. coli BW25113 ompFp lux reporter
# In short: as §1
# [4] = system: E. coli BW25113 robp lux reporter
# In short: as §1
# [5] = system: E. coli BW25113 soxSp lux reporter
# In short: as §1
# [6] = system: E. coli BW25113 tolCp lux reporter
# In short: as §1
# [7] = 0.0081 µg/ml, genetic background: wild type
# [8] = 0.0081 µg/ml, genetic background: ΔmarA
# [9] = 0.0081 µg/ml, genetic background: Δrob
# [10] = 0.0081 µg/ml, genetic background: ΔsoxS
# [11] = 0.016 µg/ml, genetic background: wild type
# [12] = 0.016 µg/ml, genetic background: ΔmarA
# [13] = 0.016 µg/ml, genetic background: Δrob
# [14] = 0.016 µg/ml, genetic background: ΔsoxS
# [15] = 0.033 µg/ml, genetic background: wild type
# [16] = 0.033 µg/ml, genetic background: ΔmarA
# [17] = 0.033 µg/ml, genetic background: Δrob
# [18] = 0.033 µg/ml, genetic background: ΔsoxS
compound,measurement,setting,value
CC1(C)S[C@@H]2[C@H](/N=C/N3CCCCCC3)C(=O)N2[C@H]1C(=O)O [Mecillinam],promoter activity interaction Z-score,[1]; [7],0.0459 ± 0.4
same,promoter activity interaction Z-score,[1]; [8],1.25 ± 1.5
same,promoter activity interaction Z-score,[1]; [9],-0.273 ± 0.055
same,promoter activity interaction Z-score,[1]; [10],-0.522 ± 0.019
same,promoter activity interaction Z-score,[1]; [11],-0.377 ± 0.16
same,promoter activity interaction Z-score,[1]; [12],0.612 ± 0.15
same,promoter activity interaction Z-score,[1]; [13],-0.267 ± 0.022
same,promoter activity interaction Z-score,[1]; [14],-0.431 ± 0.57
same,promoter activity interaction Z-score,[1]; [15],0.0507 ± 0.0088
same,promoter activity interaction Z-score,[1]; [16],-0.755
same,promoter activity interaction Z-score,[1]; [17],0.113 ± 0.12
same,promoter activity interaction Z-score,[1]; [18],-0.499 ± 0.14
same,promoter activity interaction Z-score,[2]; [7],0.276 ± 0.25
same,promoter activity interaction Z-score,[2]; [8],0.207 ± 0.062
same,promoter activity interaction Z-score,[2]; [9],0.351 ± 0.025
same,promoter activity interaction Z-score,[2]; [10],-0.288 ± 0.15
same,promoter activity interaction Z-score,[2]; [11],0.194 ± 0.12
same,promoter activity interaction Z-score,[2]; [12],0.155 ± 0.054
same,promoter activity interaction Z-score,[2]; [13],0.474 ± 0.16
same,promoter activity interaction Z-score,[2]; [14],0.251 ± 0.044
same,promoter activity interaction Z-score,[2]; [15],0.824 ± 0.39
same,promoter activity interaction Z-score,[2]; [16],-0.211 ± 0.025
same,promoter activity interaction Z-score,[2]; [17],-0.0142 ± 0.33
same,promoter activity interaction Z-score,[2]; [18],0.562 ± 0.17
same,promoter activity interaction Z-score,[3]; [7],0.00268 ± 0.17
same,promoter activity interaction Z-score,[3]; [8],-0.0176 ± 0.4
same,promoter activity interaction Z-score,[3]; [9],-0.211 ± 0.62
same,promoter activity interaction Z-score,[3]; [10],-0.38 ± 0.044
same,promoter activity interaction Z-score,[3]; [11],-1.12 ± 0.37
same,promoter activity interaction Z-score,[3]; [12],-0.241 ± 0.0076
same,promoter activity interaction Z-score,[3]; [13],-0.807 ± 1.2
same,promoter activity interaction Z-score,[3]; [14],-0.124 ± 0.41
same,promoter activity interaction Z-score,[3]; [15],-1.28 ± 0.79
same,promoter activity interaction Z-score,[3]; [16],-0.894 ± 1.1
same,promoter activity interaction Z-score,[3]; [17],-1.44
same,promoter activity interaction Z-score,[3]; [18],0.0879 ± 0.27
same,promoter activity interaction Z-score,[4]; [7],0.327 ± 0.16
same,promoter activity interaction Z-score,[4]; [8],1.43 ± 0.17
same,promoter activity interaction Z-score,[4]; [9],-0.0357 ± 0.087
same,promoter activity interaction Z-score,[4]; [10],0.198 ± 0.16
same,promoter activity interaction Z-score,[4]; [11],-0.956 ± 0.2
same,promoter activity interaction Z-score,[4]; [12],0.379 ± 0.24
same,promoter activity interaction Z-score,[4]; [13],-1.19 ± 0.41
same,promoter activity interaction Z-score,[4]; [14],0.457 ± 1.5
same,promoter activity interaction Z-score,[4]; [15],-1.37 ± 0.12
same,promoter activity interaction Z-score,[4]; [16],-0.827 ± 0.15
same,promoter activity interaction Z-score,[4]; [17],-1.65
same,promoter activity interaction Z-score,[4]; [18],-1.03 ± 0.28
same,promoter activity interaction Z-score,[5]; [7],0.14 ± 0.081
same,promoter activity interaction Z-score,[5]; [8],0.149 ± 0.16
same,promoter activity interaction Z-score,[5]; [9],0.13 ± 0.12
same,promoter activity interaction Z-score,[5]; [10],0.171 ± 0.015
same,promoter activity interaction Z-score,[5]; [11],0.0658 ± 0.21
same,promoter activity interaction Z-score,[5]; [12],0.371 ± 0.073
same,promoter activity interaction Z-score,[5]; [13],0.0922 ± 0.097
same,promoter activity interaction Z-score,[5]; [14],0.495 ± 0.048
same,promoter activity interaction Z-score,[5]; [15],0.18 ± 0.061
same,promoter activity interaction Z-score,[5]; [16],0.154 ± 0.13
same,promoter activity interaction Z-score,[5]; [17],-0.163 ± 0.38
same,promoter activity interaction Z-score,[5]; [18],0.865 ± 0.22
same,promoter activity interaction Z-score,[6]; [7],0.00505 ± 0.64
same,promoter activity interaction Z-score,[6]; [8],-0.0513 ± 0.34
same,promoter activity interaction Z-score,[6]; [9],-0.155 ± 0.23
same,promoter activity interaction Z-score,[6]; [10],-0.674 ± 0.22
same,promoter activity interaction Z-score,[6]; [11],-0.967 ± 0.5
same,promoter activity interaction Z-score,[6]; [12],-0.771 ± 0.8
same,promoter activity interaction Z-score,[6]; [13],-1 ± 0.24
same,promoter activity interaction Z-score,[6]; [14],-0.0514 ± 0.98
same,promoter activity interaction Z-score,[6]; [15],-0.779 ± 2.4
same,promoter activity interaction Z-score,[6]; [16],-0.938
same,promoter activity interaction Z-score,[6]; [17],0.0896 ± 2.1
same,promoter activity interaction Z-score,[6]; [18],1.16 ± 0.64
